IMPase inh: membrane-permeable compound that blocks inositol monophosphatase; CHO-M1 cells, IP1 accumulation, HTRF TR-FRET ratio; 120,000 tested, under 10 active; inhibition (IP1 accumulation), % at 46.1 µM; P97697; active = well fitted curve in the direction sought with a large enough effect in the signal ratio, not every such curve was filed as active; inconclusive = small, poorly fitted or top-dose-only effect, or a change in a side signal; inactive = no such curve, though single readings can be large or run the other way; the % refers to the signal ratio;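 also: cells stimulated with carbachol in lithium chloride buffer; plate controls were DMSO basal wells for no effect and reference inhibitor wells for full effect; higher means more IMPase inhibition seen as more IP1 and lower FRET ratio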
Target sequence (P97697 whole entry, looked up): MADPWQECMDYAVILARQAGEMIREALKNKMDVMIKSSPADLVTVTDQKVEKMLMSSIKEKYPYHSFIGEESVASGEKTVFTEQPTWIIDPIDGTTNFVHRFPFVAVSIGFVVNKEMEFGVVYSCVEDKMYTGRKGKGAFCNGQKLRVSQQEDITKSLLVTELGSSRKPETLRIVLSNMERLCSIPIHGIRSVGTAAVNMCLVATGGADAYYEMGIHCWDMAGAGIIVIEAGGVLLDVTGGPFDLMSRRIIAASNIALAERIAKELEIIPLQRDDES
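CHO-M1 cells (CHO stably expressing M1 receptor), compound up to 46 uM final, stimulated with carbachol (50 uM as added) in buffer with 50mM LiCl, pH 7.4, 30 min at 37C. Cytosolic IP1 read by TR-FRET; AC50 from Hill fits.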
HPGD block: HPGD (human) dehydrogenase inhibition. P15428. purified HPGD, NADH fluorescence kinetic, PGE2 substrate. Potency, µM, for inactives: at the top dose activity change, negative = inhibition, most hits filed as inhibitors. 4.3% of 150,000 active. AID 894; active = well fitted inhibition curve with a large enough effect, not every such curve was filed as active; inconclusive = small, poorly fitted or top-dose-only effect, or another doubt; inactive = no such curve, though single readings can be large or run the other way; also: potency is read from the fitted curve at half-maximal effect; % is scaled to controls: 0 for no effect and ±100 for the full control effect
Target sequence (P15428 whole entry, looked up): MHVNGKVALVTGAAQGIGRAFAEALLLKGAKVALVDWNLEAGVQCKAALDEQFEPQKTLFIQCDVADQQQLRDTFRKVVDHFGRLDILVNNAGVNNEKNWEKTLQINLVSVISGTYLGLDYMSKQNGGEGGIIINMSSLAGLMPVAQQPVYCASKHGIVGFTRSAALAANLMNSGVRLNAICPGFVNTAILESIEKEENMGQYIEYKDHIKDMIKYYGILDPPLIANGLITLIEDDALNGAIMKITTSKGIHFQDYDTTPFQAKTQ
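NADH formation kinetics: reaction with 30 uM PGE2 and 1 mM NAD+ (final), 20 nM enzyme, Tris-HCl pH 8 with Tween 20, after 15 min compound preincubation at room temperature. Fluorescence change, last versus first of five reads.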
HTT ATP protect: protects HTT-Q103 PC12 cells, measured by ATP; PC12 HTT-Q103 induced, cytoprotection, ATP luminescence, 40 h; Potency, µM (doses to about 56.4 µM), for inactives: cytoprotection (ATP increase), hits mostly activators; 0.14% of 230,000 active; also: potency is read from the fitted curve at half-maximal effect; % of control where 0% means no effect; nearly all actives have a fitted effect of over 45% in size
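Compounds added alongside 100 nM tebufenozide, which induces toxic Q103 huntingtin exon 1-GFP in stable PC12 cells; surviving cells quantified by luminescent ATP measurement. Medium: phenol red-free DMEM, 5% equine and 5% calf serum.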
ALDH1A1 inh: inhibitors of human aldehyde dehydrogenase 1A1 | AID 1030 | 7.3% of 220,000 active | Potency, µM (doses to about 75.3 µM), without a hit: top-dose activity, negative = inhibition, most hits filed as inhibitors | Purified ALDH1A1, NADH fluorescence, propionaldehyde substrate | P00352; active = well fitted inhibition curve with a large enough effect, not every such curve was filed as active; inconclusive = small, poorly fitted or top-dose-only effect, or another doubt; inactive = no such curve, though single readings can be large or run the other way;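 also: potency is read from the fitted curve at half-maximal effect; plate controls were no enzyme wells and a reference inhibitor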
IMPase Li inh: IMPase inhibition in cells with lithium potentiation. CHO-M1 cells, IP1 TR-FRET (IP-One), carbachol + lithium. Potency, µM (titrated, usually from 59.4 µM), inactives show at the top dose activity, negative = IMPase inhibition, actives largely listed as inhibitors. 0.35% of 210,000 active;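 also: IP1 builds up when IMPase is blocked and the TR-FRET signal falls; potency is read from the fitted curve at half-maximal effect; plate controls were basal vehicle for no effect and high inhibitor control for full effect; nearly all actives have a fitted effect of over 50% in size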
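Steps: plate 2000 CHO-M1 cells per well and culture 16–30 h; add compound and lithium; incubate 30 min, 37C; add d2-IP1 tracer and Eu cryptate anti-IP1 antibody in lysis buffer; read after 10 min at room temperature.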
HTT aggregate: mutant huntingtin aggregation inhibition. 1.1% of 220,000 active. PC12 HttQ103-GFP aggregates, Acumen cytometry, 40 h. AID 1688. Potency, µM (doses to about 46.1 µM), inactives show at the highest dose activity change, negative = inhibition, actives largely listed as inhibitors; also: potency is read from the fitted curve at half-maximal effect; % is scaled to controls: 0 for no effect and ±100 for the full control effect; nearly all actives have a fitted effect of over 60% in size
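Huntingtin Q103 exon 1–GFP aggregates in induced PC12 cells (100 nM tebufenozide) were quantified by cytometry from lysates, with compounds dosed in titration.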
* = called active by the depositor; ? = inconclusive; nt = no result given; [ ] = remark or other dose. The list is not random: actives were taken first. Their share in the collection is about 9.4%. Unless noted, calls follow the shape of the dose curve; as a rule, active = well fitted curve in the direction sought with a large enough effect; inconclusive = small, poorly fitted or top-dose-only effect, or another doubt; inactive = no such curve, though single readings can be large; an effect the other way counts as inactive or inconclusive.

SMILES | IMPase inh | HPGD block | HTT ATP protect | ALDH1A1 inh | IMPase Li inh | HTT aggregate
Cc1coc(C)c1C(=O)CC1(O)C(=O)Nc2cc(Cl)cc(Cl)c21 (centres undefined) | 6 | -4% | -3% | 3.2µM* | 4%[38.3 µM] | 7%
Cc1ccc(S(=O)(=O)NC(CN2CCOCC2)=NCCNS(=O)(=O)c2ccccc2)cc1 | -4 | -13% | 7%[10 µM] | 2.5µM* | 7% | 12%
Oc1ccc(Cl)cc1CNc1ccc(Br)cn1 | 9 | 14µM* | ? | 5% | 30%[38.3 µM] | ?
Cc1oc2c(c1C(=O)c1ccccc1)C(=O)C(=O)c1ccccc1-2 | 26 | ? | -123% | -8% | 31%[38.3 µM] | ?
COc1ccc(NC(=O)C(c2ccc(OC)cc2)N(C)C(=O)c2cnccn2)cc1 (centres undefined) | 1 | ? | -19% | ? | 11%[38.3 µM] | -3%
C/C(O)=C1\C(=O)[C@@H]2[C@H]3c4c[nH]c5cccc(c45)C[C@H]3C(C)(C)N2C1=O | nt | nt | -117% | -4% | 4% | nt
O=C(NN=C1CCCC1)c1sc2ccccc2c1Cl | nt | nt | -52% | 16µM* | -2% | -25%
NC1(C(=O)NC2(C(=O)O)CCCC2)CCCC1 | nt | -1% | 16%[10 µM] | 11%[13.5 µM] | -7% | nt
CCN1CCN(Cc2nc3c(c(=O)n(C)c(=O)n3C)n2CCc2ccccc2)CC1 | nt | 0% | -4% | 2% | -4% | 12%
CN(C)c1ccc(/C=N/NC(=O)c2nonc2N)cc1[N+](=O)[O-] | nt | nt | 11%[10 µM] | 2µM* | 7% | -11%[9.22 µM]
COc1ccccc1-c1nc(C#N)c(NCCCn2ccnc2)o1 | nt | nt | ? | nt | nt | -5%[9.22 µM]
Cc1ccc(S(=O)(=O)NC(C)(C)CSc2nnc(Nc3ccccc3)s2)cc1 | 7 | -10% | -35% | 20µM* | 13%[38.3 µM] | 20%[9.22 µM]
COc1ccccc1N1CCN(C(c2ccc(N(C)C)cc2)c2nnnn2CCc2ccccc2)CC1 (centres undefined) | 8 | -22% | -1%[10 µM] | 22µM* | 8% | ?
COc1ccc(C(=O)NC(=S)N2CCC(C)CC2)cc1 | -8 | 22µM* | -5% | ? | 20%[38.3 µM] | 16%
O=C(/C(=N\Nc1ccc([N+](=O)[O-])cc1)Sc1nnnn1-c1ccccc1)c1ccccc1 | nt | -11% | 16%[10 µM] | 3.2µM* | 12% | ?
COc1ccc(C2CC(=O)C3=C(C2)Nc2ccccc2NC3c2coc3ccccc3c2=O)cc1OC (centres undefined) | nt | -10% | -1%[10 µM] | 10µM* | 9% | 0%
Cc1cccc(CN2CCN(CC(=O)O)C2=O)c1 | ? | -17% | 2%[0.074 µM] | ? | 11µM* | 4%
Cc1nn(-c2ccc(Cl)cc2)c2sc(C(=O)N3CCN(c4ccccn4)CC3)cc12 | 1 | ? | -11%[10 µM] | ? | 19%[38.3 µM] | -13%
COc1cc(S(=O)(=O)Nc2ccc(C)cc2)ccc1N=Cc1c(C)[nH]n(-c2ccc(C)cc2)c1=O | nt | -17% | -1%[10 µM] | 1% | -14% | 14%
COc1ccc(-c2nnc3ccc(SCC(=O)N4CCOCC4)nn23)cc1 | -2 | -10% | 1%[10 µM] | -9% | 7%[38.3 µM] | 6%
CCc1ccc(C(=O)CSc2nc(-c3ccccc3)nc3c2CCCC3)cc1 | -11 | nt | nt | nt | nt | nt
N#C/C(=C(/O)c1ccc(C(=O)c2ccccc2)cc1)c1nc2ccccc2[nH]1 | nt | nt | 3%[10 µM] | 15% | nt | 6%[9.22 µM]
O=C(N/N=C/c1ccc[nH]1)c1ccc(COc2cccc3cccnc23)cc1 | nt | nt | -32% | -15% | -6% | -2%
CC(N)=NCCCC(N)C(=O)O (centres undefined) | nt | 3% | nt | -2% | 5% | nt
CCCC(c1nnnn1Cc1ccc(F)cc1)N1CCN(C)CC1 (centres undefined) | nt | nt | -2%[10 µM] | -8% | 20% | 16%[9.22 µM]
SMILES | IMPase inh | HPGD block | HTT ATP protect | ALDH1A1 inh | IMPase Li inh | HTT aggregate
O=C(NCc1ccccn1)c1ccc(NC(=O)c2ccco2)cc1 | 6 | 14µM* | 4%[0.074 µM] | ? | 23%[38.3 µM] | 13%
COCCn1c(=O)c(-c2ccc(OC)cc2)nc2cnc(N3CCNCC3)nc21 | nt | ? | -23% | ? | 7% | nt
O=C(CSc1nc2c(sc3ccccc32)c(=O)n1Cc1ccco1)NCC1CCCO1 (centres undefined) | -5 | 5% | 5%[10 µM] | 18µM* | 30%[38.3 µM] | -2%
CCOc1ccc(-c2csc(/C(C#N)=C\c3ccc(O)c([N+](=O)[O-])c3)n2)cc1 | nt | 3.2µM* | 18%[10 µM] | -16% | 6% | 7.9µM*
COc1ccc(NS(=O)(=O)c2ccc3nc(COc4cccc5ccccc45)[nH]c3c2)cc1 | nt | 35µM* | 35%[10 µM] | 22µM* | 9% | ?
COc1cccc(C(=O)NCc2ccc3c(c2)cc(C)n3C)c1 | nt | nt | nt | ? | -7% | 12%
COC(=O)C/C=C\[C@@H](C)[C@@H](/C=N\OC[C@@H](C)[C@H](OCc1ccccc1)C(C)C)NS(=O)(=O)c1ccc(C)cc1 | nt | nt | ? | 9%[13.5 µM] | nt | nt
CCOC(=O)c1[nH]c(CSc2nnnn2-c2ccccc2C)c(C(=O)OCC)c1C | 6 | 3% | -21% | 3.5µM* | 39%[38.3 µM] | -13%
Cc1nc(NC2CCCCC2)c2nc(-c3ccccc3)n(CCN3CCCCC3)c2n1 | nt | ? | -48% | ? | 7% | nt
COc1ccc(-c2nnc3sc(COc4ccccc4)nn23)cc1 | 3 | -17% | -25% | -6% | 14%[38.3 µM] | -17%
CC(=O)c1cccc(NC(=O)Cn2cnc3c2c(=O)n(C)c(=O)n3C)c1 | -7 | nt | nt | nt | nt | nt
Cc1ccc(S(=O)(=O)NCCC(=O)Nc2nnc(C3CC3)s2)cc1C | -8 | -9% | 4% | 18µM* | 17%[38.3 µM] | -4%
CC1(C)CC(=O)c2c(oc3cc(O)c(O)cc23)C1 | 2 | 6.3µM* | -30% | 2µM* | 14% | -14%
Cc1c(C(=O)O)cccc1-n1c(C)cc(C=O)c1C | nt | nt | 24%[10 µM] | 22µM* | 0% | 4%
Cc1cc(CC(=O)O)c(C)n1-c1ccc(Cl)cc1 | nt | nt | -8% | nt | nt | 0%
CC1(C)[C@@H]2CC[C@@]1(CS(=O)(=O)Nc1ccccc1)C(=O)C2 | nt | -4% | -11%[10 µM] | 15%[13.5 µM] | -1% | nt

Compound activity (PubChem BioAssay)
